Test results as given in PubChem BioAssay.
Calls of active or inactive are those of the source.

Assays:
[1] = A549 cell viability effects, profiling panel, calcein-AM fluorescence, 48 h, basal (AID 1162); conditions: higher = more signal
[2] = adipocyte viability effects, profiling panel, cell-based, 3T3-L1 adipocytes, calcein-AM fluorescence, 48 h, basal (AID 1163); conditions: 3T3-L1 adipocytes viability, higher = more signal
[3] = HepG2 cell viability effects, profiling panel, calcein-AM fluorescence, 48 h, basal (AID 1164); conditions: higher = more signal
[4] = MM1S cell viability effects, profiling panel, calcein-AM fluorescence, 48 h, basal (AID 1165); conditions: higher = more signal;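 note: viability of MM1S multiple myeloma cells under basal unstimulated conditions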
[5] = basal RPMI8226 viability, no added stimulus, profiling panel, cell-based, calcein-AM fluorescence, 48 h, PK04 Diversity Set (AID 1166); conditions: RPMI8226 myeloma viability, higher = more signal;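 note: cells grown under basal conditions without added stimulus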
[6] = basal HepG2 mitochondrial membrane potential changes, profiling panel, cell-based, JC-1 fluorescence, 24 h, 100 nL compound (AID 1167); conditions: higher = more signal
[7] = basal 3T3-L1 adipocyte mitochondrial potential changes, profiling panel, cell-based, JC-1 fluorescence, 3T3-L1 adipocytes, 24 h, 100 nL compound (AID 1168); conditions: JC-1 mitochondrial fluorescence, higher = more signal, called active from +8 up or from −8 down
[8] = basal RPMI8226 mitochondrial membrane potential changes, profiling panel, cell-based, JC-1 fluorescence, 24 h, 100 nL compound (AID 1169); conditions: RPMI8226 myeloma, JC-1 mitochondrial potential fluorescence, higher = more signal
[9] = basal MM1S mitochondrial membrane potential changes, profiling panel, cell-based, JC-1 fluorescence, 24 h, 100 nL compound (AID 1170); conditions: higher = more signal
[10] = A549 lung cancer cell viability effects, profiling panel, resazurin fluorescence, 24 h, PK04 Diversity Set (AID 1171); conditions: higher = more signal, called active from +8 up or from −8 down
Note: test concentration not given here.

## O=C1NC(=O)C2C1C=CC(C(O)C=Cc1ccc([N+](=O)[O-])cc1)N2Nc1ccc(Cl)cc1Cl (stereo not given)
[1]
  z-score: -0.352
[2]
  z-score: -0.122
[3]
  z-score: -0.3
[4]
  z-score: -1.47
[5]
  z-score: -1.4
[6]
  z-score: -0.5
[7]
  z-score: -0.726 (inactive)
[8]
  z-score: -1.02
[9]
  z-score: -0.873
[10]
  z-score: -0.428 (inactive)

## C=C(/C(=C/C[C@H](OC(C)=O)c1ccc(OCCO)cc1)c1cc(C(=O)OC)ccc1OC)C(C)C
[1]
  z-score: 1.32
[2]
  z-score: 0.0952
[3]
  z-score: 0.861
[4]
  z-score: -3.04
[5]
  z-score: -2.43
[6]
  z-score: 2.82
[7]
  z-score: -0.0331 (inactive)
[8]
  z-score: -0.669
[9]
  z-score: -0.631
[10]
  z-score: 1.05 (inactive)

## CC(C)NC(=O)[C@@H]1c2ccccc2C(=O)N(C(C)C)[C@H]1c1ccc(CO)cc1
[1]
  z-score: 0.772
[2]
  z-score: 0.0383
[3]
  z-score: 1.8
[4]
  z-score: 0.333
[5]
  z-score: 0.947
[6]
  z-score: 1.59
[7]
  z-score: -0.423 (inactive)
[8]
  z-score: -0.104
[9]
  z-score: -0.952
[10]
  z-score: 0.842 (inactive)

## O=C1O[C@H](c2ccccc2)[C@H](c2ccccc2)N2[C@H]1[C@@H](C(=O)N1CCN(c3ncccn3)CC1)[C@]1(C(=O)Nc3ccc(C#CC4=CCCCC4)cc31)[C@H]2c1ccccc1OCCO
[1]
  z-score: -1.02
[2]
  z-score: 1.09
[3]
  z-score: -0.769
[4]
  z-score: -2.23
[5]
  z-score: -1.72
[6]
  z-score: -0.915
[7]
  z-score: 2.88 (inactive)
[8]
  z-score: -1.18
[9]
  z-score: -1.01
[10]
  z-score: -1.34 (inactive)

## C=CCN1C(=O)[C@]2(Cc3ccccc3)N=C(c3ccc(OCCCO)cc3)O[C@@H]2c2ccccc21
[1]
  z-score: 0.0386
[2]
  z-score: 0.146
[3]
  z-score: -1.62
[4]
  z-score: -3.02
[5]
  z-score: -3.91
[6]
  z-score: 0.822
[7]
  z-score: 2.21 (inactive)
[8]
  z-score: -1.21
[9]
  z-score: -2.81
[10]
  z-score: -2.28 (inactive)

## C=CCC(OC(C)=O)[C@@H]1[C@@H](N(Cc2cc3ccccc3o2)C(=O)Cc2ccc(OC)cc2)c2cc(OCCCO)ccc2N1C(=O)c1ccc2ccccc2c1 (stereo not given in full)
[1]
  z-score: 0.0348
[2]
  z-score: 0.25
[3]
  z-score: 0.663
[4]
  z-score: 0.817
[5]
  z-score: -0.668
[6]
  z-score: 1.4
[7]
  z-score: -0.38 (inactive)
[8]
  z-score: -0.0277
[9]
  z-score: 1.11
[10]
  z-score: -1.34 (inactive)

## COCCCNC(=O)[C@]1(Cc2ccccc2)N=C(c2ccc(OCCCO)cc2)O[C@@H]1c1ccccc1CN=[N+]=[N-]
[1]
  z-score: 1.16
[2]
  z-score: 0.52
[3]
  z-score: 1.57
[4]
  z-score: -0.488
[5]
  z-score: -2.52
[6]
  z-score: 2.15
[7]
  z-score: -0.0892 (inactive)
[8]
  z-score: -0.985
[9]
  z-score: -0.712
[10]
  z-score: -1.43 (inactive)

## CC(C)(C)OC(=O)CC[C@]1(C(=O)NCCN2CCOCC2)COC(c2ccc(OCCCO)cc2)=N1
[1]
  z-score: 0.263
[2]
  z-score: -0.555
[3]
  z-score: 0.854
[4]
  z-score: -0.61
[5]
  z-score: 0.512
[6]
  z-score: 0.0561
[7]
  z-score: 0.588 (inactive)
[8]
  z-score: 0.212
[9]
  z-score: -0.699
[10]
  z-score: 0.412 (inactive)

## CC(=O)NCCCC[C@@H]1NC(=O)[C@H]2C[C@@H](C(=O)O)[C@@H](c3ccc(O)cc3)N2C1=O
[1]
  z-score: -0.199
[2]
  z-score: 0.766
[3]
  z-score: -0.14
[4]
  z-score: -2.18
[5]
  z-score: -1.3
[6]
  z-score: 0.237
[7]
  z-score: 0.328 (inactive)
[8]
  z-score: -0.621
[9]
  z-score: -1.55
[10]
  z-score: 0.273 (inactive)

## COCCOC(=O)N1C(=O)[C@@]2(c3ccccc31)[C@H](C(N)=O)[C@H]1C(=O)O[C@H](c3ccccc3)[C@H](c3ccccc3)N1[C@@H]2c1ccc(O)cc1
[1]
  z-score: 0.75
[2]
  z-score: -0.0824
[3]
  z-score: 1.51
[4]
  z-score: 0.84
[5]
  z-score: 0.248
[6]
  z-score: -0.244
[7]
  z-score: 0.571 (inactive)
[8]
  z-score: -0.795
[9]
  z-score: 0.119
[10]
  z-score: -1.37 (inactive)

## CCCCC(=C=CC[C@@H](O)c1cccc(OCCO)c1)C[C@@H](O)c1ccccn1
[1]
  z-score: -0.0385
[2]
  z-score: 0.317
[3]
  z-score: 0.175
[4]
  z-score: 0.225
[5]
  z-score: 0.427
[6]
  z-score: -0.667
[7]
  z-score: 0.316 (inactive)
[8]
  z-score: 0.907
[9]
  z-score: -0.578
[10]
  z-score: 0.764 (inactive)

## COc1ccccc1CN1C(=O)c2ccccc2[C@@H](C(=O)NCc2ccccc2)[C@@H]1c1ccc(CO)cc1
[1]
  z-score: 1.2
[2]
  z-score: 0.448
[3]
  z-score: 0.292
[4]
  z-score: -0.881
[5]
  z-score: 0.47
[6]
  z-score: 2.08
[7]
  z-score: 0.819 (inactive)
[8]
  z-score: -0.288
[9]
  z-score: 0.544
[10]
  z-score: 0.832 (inactive)

## C=C(CCCC)/C(=C/C[C@H](OC(=O)c1ccncc1)c1ccc(OCCO)cc1)c1cc(C(=O)OC)ccc1OC
[1]
  z-score: -0.154
[2]
  z-score: 1.55
[3]
  z-score: -0.754
[4]
  z-score: -1.47
[5]
  z-score: -2.56
[6]
  z-score: 1.22
[7]
  z-score: 0.0667 (inactive)
[8]
  z-score: -0.281
[9]
  z-score: -0.93
[10]
  z-score: 0.54 (inactive)

## O=C1NC(=O)C2C1C=CC(C(O)c1ccc(I)cc1)N2Nc1ccc(Cl)cc1Cl (stereo not given)
[1]
  z-score: -0.519
[2]
  z-score: 0.53
[3]
  z-score: -0.363
[4]
  z-score: -3.83
[5]
  z-score: -4.06
[6]
  z-score: -2.51
[7]
  z-score: -1.25 (inactive)
[8]
  z-score: -0.984
[9]
  z-score: -1.09
[10]
  z-score: -1.59 (inactive)

## O=C1O[C@H](c2ccccc2)[C@H](c2ccccc2)N2[C@H]1[C@@H](C(=O)NC[C@H](O)c1ccccc1)[C@]1(C(=O)Nc3ccccc31)[C@H]2c1ccc(O)cc1
[1]
  z-score: -0.184
[2]
  z-score: 0.279
[3]
  z-score: -0.454
[4]
  z-score: -2.03
[5]
  z-score: -3.84
[6]
  z-score: -3.2
[7]
  z-score: -0.104 (inactive)
[8]
  z-score: -0.933
[9]
  z-score: -1.03
[10]
  z-score: -0.377 (inactive)

## COc1ccc([Si](C)(C)[C@@H]2[C@@H](CCO)O[C@]3(C(=O)N(Cc4cccc(N5CCOC5=O)c4)c4ccccc43)[C@H]2C)cc1
[1]
  z-score: -0.687
[2]
  z-score: -0.514
[3]
  z-score: -0.769
[4]
  z-score: -2.11
[5]
  z-score: -4.17
[6]
  z-score: 0.183
[7]
  z-score: 1.05 (inactive)
[8]
  z-score: -0.978
[9]
  z-score: -1.78
[10]
  z-score: -1.76 (inactive)

## CC(C)[Si](C#C[Si](C(C)C)(C(C)C)C(C)C)(O[C@H](C)c1cn(Cc2ccccc2)nn1)C(C)C
[1]
  z-score: 1.25
[2]
  z-score: -0.425
[3]
  z-score: 0.592
[4]
  z-score: 0.636
[5]
  z-score: -1.67
[6]
  z-score: 1.92
[7]
  z-score: -0.367 (inactive)
[8]
  z-score: 0.0518
[9]
  z-score: -0.542
[10]
  z-score: 0.236 (inactive)

## C#CCNCc1ccccc1
[1]
  z-score: -0.29
[2]
  z-score: -0.0255
[3]
  z-score: 0.331
[4]
  z-score: 0.612
[5]
  z-score: -0.523
[6]
  z-score: -0.221
[7]
  z-score: -0.815 (inactive)
[8]
  z-score: -0.804
[9]
  z-score: -0.00594
[10]
  z-score: 0.0196 (inactive)

## CCCCCCc1nc(-c2ccc(-c3ccc(Cl)c(Cl)c3)o2)cc2c1[Si](C(C)C)(C(C)C)O[C@H]2c1ccccc1
[1]
  z-score: -0.793
[2]
  z-score: -0.0866
[3]
  z-score: -1.08
[4]
  z-score: -0.373
[5]
  z-score: 0.568
[6]
  z-score: 0.474
[7]
  z-score: -0.0412 (inactive)
[8]
  z-score: 0.278
[9]
  z-score: -0.284
[10]
  z-score: 1.19 (inactive)

## O=C1N(CCS(=O)(=O)c2ccccc2)c2ccccc2[C@@H]2OC(c3ccc(OCCCO)cc3)=N[C@]12Cc1ccccc1
[1]
  z-score: 0.661
[2]
  z-score: 1.33
[3]
  z-score: 0.993
[4]
  z-score: -2.75
[5]
  z-score: -1.58
[6]
  z-score: 0.637
[7]
  z-score: 2.24 (inactive)
[8]
  z-score: -0.407
[9]
  z-score: -0.989
[10]
  z-score: -2.13 (inactive)

## O=C1O[C@@H](c2ccccc2)[C@@H](c2ccccc2)N2[C@@H](c3ccc(OCCO)cc3)[C@]3(C(=O)Nc4ccc(C#CCCO)cc43)[C@@H](C(=O)NC[C@H](O)c3ccccc3)[C@H]12
[1]
  z-score: 0.225
[2]
  z-score: -0.0616
[3]
  z-score: 0.808
[4]
  z-score: -0.301
[5]
  z-score: 0.407
[6]
  z-score: -0.821
[7]
  z-score: -1.33 (inactive)
[8]
  z-score: -0.479
[9]
  z-score: -0.468
[10]
  z-score: -0.293 (inactive)
